In PMC4336329 (PLoS ONE, 2015):
Among all 310,000 compounds or so, about 2,200 (0.71%) showed an effect of 50% or more. Effects have a minus sign here. The sample holds strong results, similar compounds and a random draw of the others, so the mix is not that of the screen.

What follows are molecules tested against human ether-à-go-go-related gene (hERG) potassium channel (human, UniProt Q12809) (assay: primary screen, population patch clamp on CHO cells stably expressing hERG; higher = less effect of the substance).
Chain of human ether-à-go-go-related gene (hERG) potassium channel (Q12809 whole entry, looked up): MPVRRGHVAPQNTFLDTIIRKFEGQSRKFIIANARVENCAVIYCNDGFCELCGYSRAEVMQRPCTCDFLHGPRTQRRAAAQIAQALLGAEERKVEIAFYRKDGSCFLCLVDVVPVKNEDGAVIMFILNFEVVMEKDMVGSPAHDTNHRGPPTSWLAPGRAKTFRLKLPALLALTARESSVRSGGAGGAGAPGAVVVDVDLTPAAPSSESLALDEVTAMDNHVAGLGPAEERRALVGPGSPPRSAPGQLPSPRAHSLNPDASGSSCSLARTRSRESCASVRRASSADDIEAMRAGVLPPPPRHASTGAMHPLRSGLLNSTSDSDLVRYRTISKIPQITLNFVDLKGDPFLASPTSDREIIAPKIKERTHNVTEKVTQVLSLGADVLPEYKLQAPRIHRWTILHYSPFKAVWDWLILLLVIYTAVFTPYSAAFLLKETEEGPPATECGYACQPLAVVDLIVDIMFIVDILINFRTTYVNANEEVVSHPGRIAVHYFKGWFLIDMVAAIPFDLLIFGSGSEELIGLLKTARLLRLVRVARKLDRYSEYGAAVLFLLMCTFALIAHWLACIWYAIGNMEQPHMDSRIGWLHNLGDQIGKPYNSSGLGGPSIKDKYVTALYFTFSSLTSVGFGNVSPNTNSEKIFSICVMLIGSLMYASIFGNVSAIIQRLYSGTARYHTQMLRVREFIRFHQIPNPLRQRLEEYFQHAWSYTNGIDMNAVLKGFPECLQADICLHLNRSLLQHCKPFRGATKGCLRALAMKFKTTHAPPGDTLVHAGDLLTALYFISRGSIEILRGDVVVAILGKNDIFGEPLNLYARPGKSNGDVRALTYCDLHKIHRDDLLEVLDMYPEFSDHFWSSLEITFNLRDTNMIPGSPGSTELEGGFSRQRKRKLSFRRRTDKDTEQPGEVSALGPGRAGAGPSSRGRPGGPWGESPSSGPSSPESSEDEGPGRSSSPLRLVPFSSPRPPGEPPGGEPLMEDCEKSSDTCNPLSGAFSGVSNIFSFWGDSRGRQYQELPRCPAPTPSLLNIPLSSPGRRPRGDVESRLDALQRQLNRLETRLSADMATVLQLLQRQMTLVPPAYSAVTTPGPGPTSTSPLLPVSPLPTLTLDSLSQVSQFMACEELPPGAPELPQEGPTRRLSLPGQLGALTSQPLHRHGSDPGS

Structure (SMILES)	hERG current change (%, negative = inhibition) at 1uM
O=C1N(Cc2cccc(Cl)c2)C[C@@H]2C[C@@H](c3ccccn3)N3CCC[C@@]123	7.23%
COc1ccc(OCC(=O)NCC(c2ccc(OC)cc2)N2CCCCC2)cc1 (stereo not shown)	-1.58%
Cc1ccc2nc3c(cc2c1)c(NC(=O)C(C)(C)C)nn3CC(C)C	7.75%
COc1ccc(CN2CCCC(C(=O)c3ccc(Cl)cc3)C2)cc1Cn1cccn1 (stereo not shown)	-78.4%
Cc1cc(-n2cccn2)ccc1CN1CCN(C2CCCC2)C(CCO)C1 (stereo not shown)	-54.2%
O=C(O)c1cccc(N2C(=O)CSC2=S)c1	11.7%
CCN(CC)S(=O)(=O)c1ccc(-n2cnc3cc(C)c(C)cc32)nc1	14.1%
Cc1ccc(NC(=O)CCN2CCN(C)CC2)cc1.Cl	14.9%
CC1CCCC(C)N1C(=O)COC(=O)CCC1CCCC1 (stereo not shown)	9.29%
COc1cccc(NC(=O)c2cc3c(=O)n4ccccc4nc3n(CC(C)C)c2=N)c1	-87.5%
CCOC(=O)Cn1c(=O)oc2cc(S(=O)(=O)N(C)c3cccc(C)c3)ccc21	-1.77%
COc1cccc(-c2nc(CS(=O)(=O)CC(=O)NCCCN3CCN(C)CC3)c(C)o2)c1	11.2%
CCOC(=O)C1(Cc2cccc(OC)c2)CCN(Cc2ccccc2OC)CC1	-18.5%
CCc1ccc(C(C(=O)NC2CCCC2)N(Cc2cccnc2)C(=O)c2csnn2)cc1 (stereo not shown)	2.84%
C/C(=N\O)C(=O)NCCN(C)C	13.6%
CCN(CC)CCCN(C(=O)Cn1nnc(-c2ccc(OC)c(OC)c2)n1)C(C(=O)NC(C)(C)C)c1ccc(F)cc1 (stereo not shown)	-25.2%
O=C1CC2(CCN(C(=O)COc3ccccc3)CC2)Oc2ccccc21	-21.4%
Cl.c1ccc2c(c1)N1CCCN=C1N2CCN1CCCCC1	-26.2%
O=C(c1cccc(S(=O)(=O)N2CCOCC2)c1)N(Cc1ccc(F)cc1)Cc1ccco1	-55.2%
CC(=O)Nc1ccc(NC(=O)C(C)Sc2n[nH]c(-c3ccc(C)cc3)n2)cc1 (stereo not shown)	8.42%
Cc1cccc(NC(=O)CN2CCN(C(=O)c3cccc(-n4cnnn4)c3)CC2)c1C	-11.9%
O=[N+]([O-])c1ccc(N2CCN(C(=S)Nc3ccccc3)CC2)cc1	5.2%

Structure (SMILES)	hERG current change (%, negative = inhibition) at 1uM
CCn1c(=N)n(CC(O)c2ccco2)c2ccccc21.Cl (stereo not shown)	-7.63%
CC(=O)N1CCN(c2nc(-c3cccs3)nc3ccccc23)CC1	-49.4%
COc1ccc(C(=O)CN2C(=O)NC(C)(c3ccccc3)C2=O)cc1OC (stereo not shown)	3.32%
CC(=O)c1cccc(NC(=O)/C(=C\c2ccco2)NC(=O)c2ccco2)c1	-50.7%
Cc1ccc(C(=O)Cn2c(N3CCOCC3)nc3c2c(=O)n(C)c(=O)n3C)cc1	5.32%
COc1cc(C(C)=O)ccc1OCCN1CCC(Cc2ccccc2)CC1.O=C(O)C(=O)O	-93.3%
CC(=O)NS(=O)(=O)c1ccc(NC(=O)C2C3C=CC(C3)C2C(=O)O)cc1 (stereo not shown)	7.33%
COc1cc(C2NC(=O)C(C#N)=C(S)N2c2ccc(C)cc2)ccc1OC(C)C (stereo not shown)	9.81%
CCC(C)NC(=O)Cn1nc(Cc2ccncc2)c2ccccc2c1=O (stereo not shown)	10.1%
CCOC(=O)C1(Cc2cccc(F)c2)CCN(CC2CC2)CC1	-2.54%
Cl.c1ccc(Cn2nnnc2CN2CCCC2)cc1	10.1%
Cc1ccc2nc(SC(C)C(=O)NC3CCCc4ccccc43)[nH]c2c1 (stereo not shown)	11.6%
Cc1ccccc1NC(=O)N1CCC(C(=O)c2ccc(F)cc2)CC1	17.6%
OCCC1CN(Cc2cnc(-c3ccc(Cl)cc3)nc2)CCN1C1CCCCC1 (stereo not shown)	-31.1%
CCc1ccc(CNC(=O)CCCC(=O)n2nc(C)c3ccccc32)cc1	16.1%
Cn1c(OCc2ccco2)nc2c1c(=O)n(Cc1ccc(Cl)c(Cl)c1)c(=O)n2C	6.62%
CC(C)OCP(=O)(c1ccccc1)c1ccccc1	6.74%
COC(=O)c1cn(NC(=O)C2CCCO2)c(=O)c2ccccc12 (stereo not shown)	14.6%
COc1ccc(CN2CCC(CO)(CCOc3ccccc3)CC2)cc1C	-77.6%
CSc1ccc(S(=O)(=O)N2CCC(C(=O)Nc3ccccc3C(F)(F)F)CC2)cc1	11.7%
CC1CN(CC(O)COC(c2ccc(Cl)cc2)c2ccc(Cl)cc2)CC(C)O1.Cl (stereo not shown)	-2.64%
